Assay results: PubChem BioAssay AID777 (Sanford-Burnham Center for Chemical Genomics, 2007)
The whole screen tested about 96,000 compounds, of which about 19,000 (20%) were called active. Not all results are given here. Unmarked numbers belong to inactive results.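 How the source made its calls: active means blocking of liver enzyme CYP2C9 beyond about 50% at 5 µM (limit read from the data); inactive means the rest.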

molecular target: Cytochrome P450 2C9 (Homo sapiens) (UniProt P11712); experiment: blockers of cytochrome P450 2C9 activity – biochemical, luminescence, ADME assay, primary screen (AID 777); conditions: CYP2C9 Supersomes, luciferin-H conversion, at 5 µM, hits give high values
Sequence (P11712 whole entry, looked up): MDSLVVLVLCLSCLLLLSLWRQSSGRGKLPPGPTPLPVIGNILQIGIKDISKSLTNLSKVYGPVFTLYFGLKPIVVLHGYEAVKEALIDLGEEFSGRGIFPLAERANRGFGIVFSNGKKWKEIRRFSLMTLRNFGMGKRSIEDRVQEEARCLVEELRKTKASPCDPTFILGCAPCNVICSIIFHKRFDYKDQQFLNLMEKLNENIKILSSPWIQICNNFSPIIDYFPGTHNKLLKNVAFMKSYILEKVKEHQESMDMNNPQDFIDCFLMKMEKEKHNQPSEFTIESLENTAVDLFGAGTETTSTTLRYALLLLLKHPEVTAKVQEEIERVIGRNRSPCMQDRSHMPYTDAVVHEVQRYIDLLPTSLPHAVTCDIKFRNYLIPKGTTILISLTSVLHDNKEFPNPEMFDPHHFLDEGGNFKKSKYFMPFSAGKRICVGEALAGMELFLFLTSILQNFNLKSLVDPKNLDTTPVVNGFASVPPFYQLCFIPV

| Compound | inhibition |
| --- | --- |
| COc1ccc(NC(=O)Nc2cccc3cccnc23)cc1 | -39.1% |
| CNC(=O)c1c(NC(NC(=O)c2ccco2)C(=O)c2ccc(Cl)cc2)sc2c1CCCC2 (centres undefined) | 46.5% |
| Cc1noc(NS(=O)(=O)c2ccc(NC(=O)C34CCC(CC3)C4)cc2)c1C | 0.8% |
| Cc1ccc2nc(SCc3nnc(-c4ccccc4[N+](=O)[O-])o3)c(C#N)cc2c1 | 20% |
| CC1=CC(=O)C=CC1(C)C(Cl)(Cl)Cl (centres undefined) | -5.7% |
| COCCn1c(-c2ccc(OC)c(OC)c2)nc2ccccc21 | -20% |
| Cc1cc(-c2ccccc2)n2nc(C)c(-c3ccccc3)c2n1 | -9.3% |
| COc1ccc(N2C(=O)CCC(C(=O)Nc3ccccn3)C2c2ccc(OC)c(OC)c2)cc1 (centres undefined) | 2.6% |
| COC(=O)Cc1nc2ccccc2[nH]1 | 7.9% |
| c1cc(-c2nn[nH]n2)ccc1CN1CCCCC1 | -10.5% |
| CCCCOC(=O)Cn1c(=O)n(CC(=O)OCCCC)c2cc(C)ccc21 | 60.8% (active) |
| CCOC(=O)C(C)Oc1cccc2c(=O)n(CC(=O)N3CCc4ccccc43)ccc12 (centres undefined) | 9% |
| COc1ccc(OCC(=O)OCCN(C)C)cc1 | -12.1% |
| Cc1ccc(-c2csc(N(Cc3ccco3)C(=O)c3cccs3)n2)cc1 | 91.6% (active) |
| COc1c(C)cccc1C(=O)Nc1cc(Cl)ccc1N1CCOCC1 | 26.5% |
| O=C(CN1CCCCCC1)Nc1ccc(Br)cc1Br | 16.5% |
| COc1ccc(/C=C2\CCCC3C2=NN(C(=O)c2scnc2C)C3c2ccc(OC)cc2)cc1 (centres undefined) | 83.4% (active) |
| COCC(C)N=CC1=C(O)CC(C)(C)CC1=O (centres undefined) | -5.7% |
| CCn1c(COc2ccc(OC)cc2)nnc1SCC(=O)Nc1cc(OC)ccc1OC | 53.8% (active) |
| O=C(NCc1cccs1)c1ccc2c(c1)ncn2C1CCCC1 | 25.4% |
| C[C@@H](Nc1nc(-c2ccccc2)nc2c1oc1ccccc12)C(=O)O | 11.2% |
| CS(=O)(=O)c1ccc2nc(NC(=O)C3C4C=CC(C4)C3C(=O)O)sc2c1 (centres undefined) | -5.4% |
| O=C(CCCn1c(SCC(=O)c2ccc(F)cc2)nc2ccccc2c1=O)NCc1ccco1 | 95% (active) |
| Cc1ccccc1Nc1nnc(C)c(=O)[nH]1 | 2.7% |
| Cc1cc(C(=O)Nc2c(C)nn(Cc3ccccc3)c2C)on1 | 22.4% |

| Compound | inhibition |
| --- | --- |
| CSc1nc2nc3c(c(=O)n2[nH]1)CCC3 | -13.2% |
| CCC(CC)c1nnc(NS(=O)(=O)Cc2ccccc2)s1 | 34.3% |
| CCn1c2ccccc2c2cc(NC(=O)C/C(C)=N/NC(=O)c3ccccc3N)ccc21 | -17.8% |
| CCOc1nc(OCC)nc(-n2cc(-c3ccccc3)nn2)n1 | 15.3% |
| N#Cc1nc(N)nc(N(c2ccccc2)c2ccccc2)n1 | 19.9% |
| N/C(Cc1ccc([N+](=O)[O-])cc1)=N\OC(=O)COc1ccc2ccccc2c1 | 4.4% |
| COc1ccc(N(CC(=O)N/N=C/c2cccs2)S(=O)(=O)c2ccc(OC)c(OC)c2)cc1 | 44.2% |
| Cc1ccc(C(=O)C[n+]2cc(-c3ccccc3)n3c2CCCCC3)cc1 | -11.7% |
| COC(=O)c1ccccc1NC(=O)c1cncc(Br)c1 | -3.1% |
| C#CCN(N(C)c1ncc(C(F)(F)F)cc1Cl)S(=O)(=O)c1ccc2ccccc2c1 | 48.7% |
| COc1ccc(/C=C(\NC(=O)c2ccc(OC)c(OC)c2)C(=O)NCCc2c[nH]c3ccccc23)cc1 | 42.3% |
| O=C(CN1C(=O)NC2(CCCC2)C1=O)Nc1ccc(F)c(F)c1F | -34.9% |
| CSCCC(NC(=O)c1ccc(=O)n(C)n1)c1nc2ccccc2[nH]1 (centres undefined) | 10.3% |
| COc1cccc(OC)c1OCCN1CCN(C(=O)c2ccco2)CC1 | -24.9% |
| Cc1cc(SCC(=O)c2ccccc2)nc(SCC(=O)c2ccccc2)n1 | 66.3% (active) |
| COc1cc(=O)[nH]c(=O)n1C(=O)Cc1ccccc1 | 11.7% |
| O=C1CSC(c2ccc(Cl)cc2)N1 (centres undefined) | -1% |
| Cc1cccc(NC(=O)c2ccccc2NC(=O)C(C)(C)C)n1 | 11.7% |
| O=C(COc1ccccc1Cl)Nn1cnnc1 | 7.7% |
| CCN(CC)S(=O)(=O)c1ccc2nc(CSc3nnnn3-c3ccc(O)cc3)[nH]c2c1 | 97.3% (active) |
| CCOc1ccccc1NC(=O)C1CCN(S(=O)(=O)c2c(C)nn(C)c2C)CC1 | -30.6% |
| O=C(O)c1cscn1 | -3.7% |
| CN1C(=O)CC(N2CCN(c3ccccn3)CC2)C1=O (centres undefined) | 7.7% |
| CCS(=O)(=O)Nc1ccc(C2=NN(S(=O)(=O)c3ccc(F)cc3)C(c3ccco3)C2)cc1 (centres undefined) | 87.7% (active) |
| CSC1=N/C(=C\C=C\c2cccs2)C(=O)S1 | -10.5% |

| Compound | inhibition |
| --- | --- |
| Cc1cccc(NC(=O)COc2ccccc2C)n1 | 19.4% |
| c1csc(-c2nc(-c3ccncc3)no2)c1 | 11.1% |
| CN(C)c1ccnc2sc3c(=O)n(Cc4ccccc4)cnc3c12 | 49.6% |
| Cc1ccc(Cn2c(NC(=O)c3ccco3)nc3ccccc32)cc1 | -10.6% |
| Cc1ccc(N(Cc2ccc(C(=O)Nc3ccccc3C(=O)NCc3ccco3)cc2)S(C)(=O)=O)cc1C | 72% (active) |
| Cc1cc(=O)n2nc(N3CCCC3C(=O)NCCCN3CC(C)CC(C)C3)sc2n1 (centres undefined) | 1.8% |
| CSc1nnc2c(n1)OC(c1cn(C)c3ccccc13)N(C(C)=O)c1ccccc1-2 (centres undefined) | 1.6% |
| CC1=C(C)CC2C(=O)N(c3cccc4ccccc34)C(=O)C2C1 (centres undefined) | 72.9% (active) |
| CCC1Oc2ccc(Cl)cc2N(CC(=O)O)C1=O (centres undefined) | 0.1% |
| N#C/C=C\Oc1ccc(Cl)cc1N | -10.4% |
| Cc1ccccc1OCC(=O)NCC(=O)OCC(=O)c1ccc2ccccc2c1 | -61.4% |
| CCC(C)NC(=O)CCCc1ccccc1 (centres undefined) | -17.4% |
| Cc1ccc(-c2nc(CS(=O)CC(=O)N3CCN(c4ncccn4)CC3)c(C)o2)cc1 (centres undefined) | 79% (active) |
| O=c1ccn(Cc2ccccc2Cl)cc1 | -5.8% |
| O=C(Nc1ccon1)c1cccc(Cl)c1 | 17.5% |
| COc1ccc(CC(=O)Nc2ccc(-c3nnc(-c4ccccc4)o3)cc2)cc1 | 19% |
| Cc1ccc(C(c2nnnn2C(C)(C)C)N2CCc3ccccc3C2)cc1 (centres undefined) | -5.7% |
| C=CCOc1cccc(CNn2cn[nH]c2=S)c1 | -16.1% |
| O=C(/C=C/c1ccccc1)c1ccoc1 | 15.1% |
| c1ccc(-n2nnnc2NC2CCCCCC2)cc1 | 24% |
| S=C(NCCC1=CCCCC1)Nc1ccccc1 | 14.4% |
| O=C(CNC(=O)c1ccccc1)NCC(=O)OCc1ccc(Cl)cc1 | 4.4% |
| CCCC(C(=O)NCc1ccco1)N(C(=O)CNS(=O)(=O)c1ccccc1)C1CCCC1 (centres undefined) | 40.6% |
| O=C(/C=C/Nc1ccccc1OC(F)(F)F)C(F)(F)F | 5.5% |
| CCc1ccc2oc(=O)cc(CN3CCCCC3C)c2c1 (centres undefined) | 54.9% (active) |

| Compound | inhibition |
| --- | --- |
| Cc1ccc(Cc2cnc(NC(=O)/C(C#N)=C/c3ccc(-c4cccc([N+](=O)[O-])c4)o3)s2)cc1 | 25.6% |
| CCc1ccccc1N(CC(=O)NCCSCc1ccco1)S(C)(=O)=O | 25.8% |
| COC(=O)c1ccc(CSc2ccc3nnc(-c4ccccc4)n3n2)o1 | 96.2% (active) |
| COc1ccc(OC)c(C(c2nnnn2C(C)(C)C)N2CCc3ccccc3C2)c1 (centres undefined) | 98.9% (active) |
| CCOC(=O)c1ccc(N2C(=O)CC(Sc3nc(O)c(CC)c(=O)[nH]3)C2=O)cc1 (centres undefined) | 26.2% |
| CCN1CCN(Cc2nc3c(c(=O)n(C)c(=O)n3C)n2CC(=O)c2ccccc2)CC1 | 29.8% |
| CCOC(=O)CSc1nc2c(c(=O)n(Cc3ccccc3Cl)c(=O)n2C)n1C | -7.5% |
| CCn1c(SC)nc(O)c(C(c2ccc(OC)c(O)c2)c2c(O)nc(SC)n(CC)c2=O)c1=O | 23.3% |
| CC(=O)Nc1cc2ccc(OC(C)=O)cc2oc1=O | -29.1% |
| O=C(CN1CCN(S(=O)(=O)c2ccc(Cl)s2)CC1)NCc1ccc(Cl)cc1 | 55.1% (active) |
| C[C@H](NC(=O)OC(C)(C)C)c1nnc(SCC(N)=O)o1 | 30.9% |
| O=C(Nc1cccnc1)c1noc2c1CCCCC2 | 33.5% |
| O=C(CSc1nnc(-c2cccs2)n1Cc1ccccc1)N1CCc2ccccc2C1 | 48% |
| COC(=O)c1ccc(NC(=O)Nc2ccc(C)cc2)cc1 | 34.6% |
| Cc1ccc(S(=O)(=O)Nc2ccccc2CNc2c(C)n(C)n(-c3ccccc3)c2=O)cc1 | 83.9% (active) |
| Cc1ccc(S(=O)(=O)Nc2nc(C)cc(-n3nc(C)cc3C)n2)cc1 | 29.1% |
| O=C(CCSCCc1ccccn1)Nc1nccs1 | 81% (active) |
| Cc1cccc(N(CC(=O)N=Nc2c(O)[nH]c3ccccc23)S(C)(=O)=O)c1C | 44.2% |
| COc1cc(N2CCCC2)c(OC)cc1/C=C(/C#N)c1cccc(Br)c1 | 67.5% (active) |
| COc1ccc2oc(=O)c(C(=O)N3CCN(c4ccccc4F)CC3)cc2c1 | 28.7% |
| Cc1c(C(=O)N2CC(C)OC(C)C2)sc2nc(-c3ccccc3)cn12 (centres undefined) | 1.3% |
| Cc1ccc(Cl)cc1NC(=O)COC(=O)C1CCCCC1 | 28.6% |
| O=C(Nc1ccccc1)O/N=C1\CCCCC1c1ccc([N+](=O)[O-])cc1[N+](=O)[O-] (centres undefined) | 63.3% (active) |
| CCCC1CC(C)(C(=O)Cn2[nH]c(=O)ccc2=O)OC1=O (centres undefined) | -20.1% |
